Measurements published in patent US20220098591, “STEM-LOOP COMPOSITIONS AND METHODS FOR INHIBITING VASCULAR ENDOTHELIAL GROWTN FACTOR” (DRIVE THERAPEUTICS LLC, published 2022).

The sequences below were run against VEGF-A121 (Homo sapiens, UniProt P15692 SEQ:1-121) (assay: competition; TR-FRET). Conditions: tags: glycan-biotinylated for SPR/FRET/AlphaLISA; Acro BioSystems, Biolegend; chain copies: 2 (stated); ssRNA; all G 2'-F; A,C,U 2'-OMe; 5' C6NH2; 3' idT.
Procedure: Briefly, for competition TR-FRET, 2-fold dilutions of thermally equilibrated aptamers were made in TR-FRET Buffer (50 mM MOPS, pH 7.4, 125 mM NaCl, 5 mM KCl, 50 μM CHAPS, 0.1 mg/mL BSA, 1 mM CaCl₂, and 1 mM MgCl₂). 5 μL of aptamer or control solution was added to a 15 μL mix of glycan biotinylated […] (5 nM final), ALEXA FLUOR® 647-labeled Aptamer (30 nM final), and Streptavidin-Eu (Perkin Elmer; 2.5 nM final) in a black wall low volume 384 well plate (Greiner). For control, 5 μl of 1000-fold excess of unlabeled parent aptamer or 5 μl TR-FRET buffer alone was added to the mix of ALEXA FLUOR® 647-labeled aptamer, biotin-VEGF-A, and Streptavidin-Eu. The plate was covered with a plate seal and subsequently incubated in the dark for 1 hour at room temperature. The plate was read on a Biotek CYTATION™ 5 plate reader. Samples were excited at 330 nm and fluorescent values were collected at 665 nm. Data analysis was performed by subtracting the background value and plotting as percent inhibition, normalized to baseline in the absence of competitor. The values were fit by [Inhibitor] vs. response-Variable slope (four parameters) using GraphPad Prism Version 7.0 and then normalized to aptamer control to obtain an IC₅₀ relative to parent aptamer. Data is presented as log values of relative IC₅₀.
Activity of each of these variants were tested using a time resolved competition TR-FRET assay, as described in Example 7, in which a labeled parent was competed with increasing concentrations of unlabeled variants for binding to VEGF-A₁₂₁.

Chain of VEGF-A121 (P15692 other isoform, or with tags, fused parts or gaps): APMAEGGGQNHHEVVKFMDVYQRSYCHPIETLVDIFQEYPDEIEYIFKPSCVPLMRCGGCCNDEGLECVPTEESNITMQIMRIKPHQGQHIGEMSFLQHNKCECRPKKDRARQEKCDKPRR

Sequence | binding signal
AGGCCGCCUCCGCGCGGACCGGUUUCAUUACCGGGUUUGGCGGCUU | ~9 fold worse IC50 vs Aptamer 26
AGGCCGCCUCCGCGCGGAGGGGUUCAUAUCCCGUUUGGCGGCUU | ~8 fold worse IC50 vs Aptamer 26
AGGCCGCCUCCGCGCGGAGAGGUUUCAUUAUCUCGUUUGGCGGCUU | ~7 fold worse IC50 vs Aptamer 26
AGGCCGCCUCCGUGCGGAGGGGUUUCAUUAUCCCGUUUGGCGGCUU | 4 fold worse IC50 vs Aptamer 26
AGGCCGCCUCCGCGCGGAGAGGGUUCAUUCCCUCGUUUGGCGGCUU | ~9 fold worse IC50 vs Aptamer 26
